# Screening results: PubChem BioAssay, National Center for Advancing Translational Sciences (NCATS)
# A549 tox = counter-screen for Nrf2 inhibitors: cytotoxicity in A549 cells; AID 504648; hit rate 0.16% among 390,000; A549 ARE-Fluc cells, CellTiter-Fluor viability, 18-24 h; Potency, µM (top dose mostly 46 µM), without a hit: at the top dose activity change, negative = cytotoxicity, actives largely listed as inhibitors; further: potency means the concentration at half of the fitted maximal effect
#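 A549 ARE-Fluc cells in 5% FBS OPTI-MEM, 5000 cells/well, rested 2 h then exposed to compounds in concentration-response for 18-24 h at 37 °C. Viability by CellTiter-Fluor fluorescence (Ex 405/Em 525) after 30 min; luciferase luminescence (BugLite, 15 min, RT) read afterwards.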
# KB-V1 cytotox = KB-V1 MDR subline cytotoxicity. Potency, µM (titrated, usually from 46.1 µM), most hits filed as cytotoxic. hit rate 3.4% among 400,000. KB-V1 MDR cells viability, CellTiter-Glo, 72 h; further: potency means the concentration at half of the fitted maximal effect; nearly all actives have a fitted effect of over 60% in size
#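 Cytotoxicity via CellTiter-Glo luminescence after 72 h compound exposure at 37 degrees C. Cells: drug-selected KB-V1 line, DMEM phenol-red free plus 10% FBS. Compounds tested at multiple concentrations; normalized data fitted to concentration-effect curves.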
# Nrf2 inh = Nrf2 pathway inhibition. hit rate 2.1% among 360,000. Potency, µM (series often up to 46 µM), for the others: at the highest dose activity change, negative = inhibition, actives largely listed as inhibitors. A549 ARE-Fluc reporter, luciferase luminescence, 18-24 h. AID 504444; further: potency means the concentration at half of the fitted maximal effect; nearly all actives have a fitted effect of over 60% in size
#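 A549 ARE_Fluc cells, 5000/well, 5% FBS OPTI-MEM; compounds in dose-response, 18-24 h at 37 °C/5% CO2; CellTiter-Fluor viability read (Ex 405/Em 525), then BugLite luciferase luminescence = Nrf2 activity.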
# PI4K2A inh = inhibitors of human PI4K2A. Q9BTU6. purified PI4K2A, ADP-Glo luminescence, 1 h; active compounds read low. activity change, negative = inhibition, % at 76.9 µM. hit rate 0.13% among 420,000. AID 1346378; in the data active means activity change below about -50%; inconclusive means mostly about -30% to -49%;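 further: -100% = wells without enzyme as full effect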
# Target sequence (Q9BTU6 whole entry, looked up): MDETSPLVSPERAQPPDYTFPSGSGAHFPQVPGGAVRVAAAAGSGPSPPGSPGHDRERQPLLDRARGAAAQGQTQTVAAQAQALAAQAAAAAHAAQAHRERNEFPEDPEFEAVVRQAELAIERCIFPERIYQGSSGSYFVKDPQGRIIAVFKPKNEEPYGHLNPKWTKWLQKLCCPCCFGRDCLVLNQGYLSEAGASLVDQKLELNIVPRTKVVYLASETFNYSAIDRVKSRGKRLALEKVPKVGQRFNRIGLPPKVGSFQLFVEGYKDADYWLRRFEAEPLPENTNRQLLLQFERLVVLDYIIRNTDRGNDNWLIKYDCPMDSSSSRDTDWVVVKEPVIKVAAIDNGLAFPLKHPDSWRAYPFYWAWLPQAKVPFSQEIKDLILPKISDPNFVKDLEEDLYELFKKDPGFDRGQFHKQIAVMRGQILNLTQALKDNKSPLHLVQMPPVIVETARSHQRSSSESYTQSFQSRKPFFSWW
#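 PI4K2A activity was measured by ADP-Glo luminescence: enzyme (4 ug/mL stock) and phosphatidylinositol (1.2 mM stock) in Tris pH 7.5/MgCl2/EGTA/Triton X-100 buffer were reacted with ATP (300 microM stock) for one hour at ambient temperature.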
# KB-3-1 tox = kills parental KB-3-1 adenocarcinoma cells; KB-3-1 viability, CellTiter-Glo ATP luminescence, 72 h; Potency, µM (highest dose often 46.1 µM), actives largely listed as cytotoxic; hit rate 1.4% among 400,000; AID 1347075; further: potency means the concentration at half of the fitted maximal effect; nearly all actives have a fitted effect of over 60% in size
#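 Using CellTiter-Glo luminescence, growth of non-resistant KB-3-1 adenocarcinoma cells is assessed 72 h after pin-tool compound addition at 37 °C. Normalized responses across the concentration series yield fitted curves.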
# Giardia kill = Giardia lamblia killing | hit rate 0.15% among 340,000 | activity change, % at 7.66 µM, hits read low | Giardia lamblia trophozoite viability | AID 540267; in the data active means activity change below about -80%; inconclusive means between about -30% and that limit;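 further: parasites exposed to compound for two days anaerobically before the ATP read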
#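 Luminescent ATP signal served as the viability read-out, measured 15-30 min after adding ATP detection reagent to trophozoites that had been incubated with compounds for 48 hrs at 37 deg C anaerobically at 100 cells/well.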
# The depositor's hits bear a star; i = inactive; ? = inconclusive; . = no result given. A selection: hits, their analogues and other compounds. The true share with any hit is near 5.7%. Unless noted, the call rests on the fitted dose curve; in most records, active means well fitted curve in the direction sought with a large enough effect; inconclusive means small, poorly fitted or top-dose-only effect, or another doubt; inactive means no such curve, though single readings can be large; an effect the other way counts as inactive or inconclusive. Unless noted, on the % scale 0 is the no-effect control and ±100 the full control effect.
SMILES,A549 tox,KB-V1 cytotox,Nrf2 inh,PI4K2A inh,KB-3-1 tox,Giardia kill
CC(=O)N1CCc2cc(S(=O)(=O)NCCC(=O)N3CCc4ccccc4C3)ccc21,-15.8%,23.1µM*,13µM*,-7.5,?,4.4
O=C(Nc1cccnc1)c1ccccc1NS(=O)(=O)c1ccc(F)cc1,-18.3%,20.6µM*,?,2.5,?,-8.4
CCOC(=O)c1cccc(-c2cc(C(C)=O)c3n(c2=O)CCC3)c1,.,.,.,-3.0,.,.
COc1cc(Cl)c(NS(=O)(=O)c2ccc(-c3cnc(C4CC4)o3)cc2)c(OC)c1,-16.1%,1.03µM*,.,2.1,1.64µM*,.
CCCCOc1ccc(C(=O)NC2CCCCN(C(C)C)C2=O)cc1 (centres undefined),.,.,.,-8.2,.,.
O=C(Nc1ccc2nc(SCC(=O)N3CCOCC3)sc2c1)c1ccccc1Cl,-9.3%,.,?,-2.1,.,.
CCc1ccc(S(=O)(=O)c2nnn3c2nc(Nc2ccc(F)cc2)c2cc(Cl)ccc23)cc1,-19.3%,i,9.2µM*,-1.0,i,.
CCc1nnc2sc(-c3ccc(NC(=O)c4ccc5c(c4)OCCO5)cc3)nn12,-17.2%,i,2.59µM*,2.2,i,18.6
COc1cccc(CN(C)Cc2cc(=O)oc3c(C)c(C)ccc23)c1,0.0%,i,6.8%,-4.0,16.4µM*,-0.7
CCOC(=O)c1ccc(NC(=O)C2CCN(C(=O)c3ccc(OC)c(OC)c3)CC2)cc1,-11.7%,i,23.1µM*,-3.6,i,-11.3
COc1ccc(C2C(C#N)=C(N)Oc3c2sc2nc(C)cc(C)c32)cc1 (centres undefined),-14.3%,20.6µM*,-20.7%,-0.1,?,0.6
Cc1ccccc1CN1CCCCC(NC(=O)C2CCCC2)C1=O (centres undefined),.,.,.,1.3,.,.
O=C(NC1CCCC1)c1ccc2c(c1)N(Cc1ccc(C(F)(F)F)cc1)C(=O)c1ccccc1S2,3.4%,?,-9.6%,-1.9,i,.
Cc1ccc(-n2c(SCC(=O)Nc3cccc(S(N)(=O)=O)c3)nc3ccccc32)cc1,?,i,20.6µM*,-3.5,14.6µM*,43.7
O=C(CCc1ccccc1-c1ccccc1CCNC(=O)COCc1ccccc1)NCc1ccccc1,.,.,.,-0.1,.,.
O=Cc1cccc(Oc2ncccn2)c1,-2.7%,i,7.6%,4.0,i,-11.0
CCn1c(NC(=O)c2ccc(F)cc2)c2ccccc2nc1=O,-6.2%,10.3µM*,9.8%,9.3,?,0.9
Cc1ccc(C(c2nnnn2C2CCCCC2)N(C)C2CCCCC2)cc1 (centres undefined),0.7%,i,25.9µM*,-7.4,i,18.9
O=C(c1cccc(Cl)c1)N1CCN(c2ccnc3cc(Cl)ccc23)CC1,.,.,.,0.6,.,.
Cc1ccc(COC(=O)c2cc(S(=O)(=O)N3CCOCC3)ccc2C)cc1,9.6%,i,16.4µM*,-2.6,i,4.9
CCCC(=O)Nc1ccc2oc(-c3ccc(OC)c(Br)c3)nc2c1,?,2.59µM*,?,-1.4,i,2.9
CC(OC(=O)c1ccc(C(C)(C)C)cc1)C(=O)NC1CCCCC1C (centres undefined),16.0%,i,5.8%,0.7,i,31.4
CCCCC(=O)N(c1ccc2oc(C)c(C(C)=O)c2c1)S(=O)(=O)c1ccc(F)cc1C,0.8%,i,7.0%,-0.1,i,.
CC[N+](CC)(CC)CCOC(=O)C(C1CCCC1)C1CCCC1,.,.,.,0.3,.,.
Cn1cc(C2CC(c3ccccc3)=NN2C(=O)c2ccccc2)c2ccccc21 (centres undefined),-16.9%,20.6µM*,-7.5%,-3.1,?,-28.4
COc1ccc(NC(=O)[C@@H]2CC=C[C@@H]3CCN(Cc4ccccc4)C(=O)[C@@H]32)cc1,-9.4%,?,11.6%,-2.8,i,8.6
COc1ccc(C2=NOC(C(=O)NCc3cccs3)C2)cc1 (centres undefined),1.4%,2.91µM*,?,9.4,6.51µM*,1.2
O=C(Cc1ccc(Cl)cc1)NCCc1c[nH]c2ccccc12,3.3%,i,3.4%,0.4,i,7.3
